# What was measured:
# Conditions in all cases: treatment time: 24 h
# [1] = tested on: A549-ACTB-RAB5A; assay: lowest phenotypically active concentration; higher = less potent
# Summary of the method: (§1)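 Fifteen reporter lines derived from A549, HepG2 and WPMY1 cells by gene editing, carrying BFP for segmentation plus GFP and RFP/FusionRed markers, were exposed to 0.3, 1, 3 or 9 µM for 24 h in four wells each and imaged live. Live-cell features from each well were normalised to solvent control wells. A well set counted as deviating when ≥3 of 4 wells lay beyond the 95th percentile of control Euclidean distances, and as reproducible when the median replicate Pearson correlation exceeded the 95th percentile of non-replicates. Phenotypic activity was assigned only when both criteria were met.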
# [2] = tested on: A549-CANX-COX4; assay: as above
# Summary of the method: as §1
# [3] = tested on: A549-GM130-SQSTM1; assay: as above
# Summary of the method: as §1
# [4] = tested on: A549-TP53BP1-CLTA; assay: as above
# Summary of the method: as §1
# [5] = tested on: A549-TUBA1B-RELA; assay: as above
# Summary of the method: as §1
# [6] = tested on: HepG2-GM130-SQSTM1; assay: as above
# Summary of the method: as §1
# [7] = tested on: A549-ACTB-RAB5A; assay: phenotypically active (imaging signature differs from DMSO and reproducible) at any of 0.3-9 uM (binary (1 = active, 0 = inactive)); higher = active
# Summary of the method: as §1
# [8] = tested on: A549-CANX-COX4; assay: as above
# Summary of the method: as §1
# [9] = tested on: A549-GM130-SQSTM1; assay: as above
# Summary of the method: as §1
# [10] = tested on: A549-TP53BP1-CLTA; assay: as above
# Summary of the method: as §1
# [11] = tested on: A549-TUBA1B-RELA; assay: as above
# Summary of the method: as §1
# [12] = tested on: HepG2-ACTB-RAB5A; assay: as above
# Summary of the method: as §1
# [13] = tested on: HepG2-CANX-COX4; assay: as above
# Summary of the method: as §1
# [14] = tested on: HepG2-GM130-SQSTM1; assay: as above
# Summary of the method: as §1
# [15] = tested on: HepG2-TP53BP1-CLTA; assay: as above
# Summary of the method: as §1
# [16] = tested on: HepG2-TUBA1B-RELA; assay: as above
# Summary of the method: as §1
# [17] = tested on: WPMY1-CANX-COX4; assay: as above
# Summary of the method: as §1
# [18] = tested on: WPMY1-GM130-SQSTM1; assay: as above
# Summary of the method: as §1
# [19] = tested on: WPMY1-TP53BP1-CLTA; assay: as above
# Summary of the method: as §1
# [20] = tested on: WPMY1-TUBA1B-RELA; assay: as above
# Summary of the method: as §1
SMILES,lowest phenotypically active concentration [1] [µM],lowest phenotypically active concentration [2] [µM],lowest phenotypically active concentration [3] [µM],lowest phenotypically active concentration [4] [µM],lowest phenotypically active concentration [5] [µM],lowest phenotypically active concentration [6] [µM],phenotypically active [7],phenotypically active [8],phenotypically active [9],phenotypically active [10],phenotypically active [11],phenotypically active [12],phenotypically active [13],phenotypically active [14],phenotypically active [15],phenotypically active [16],phenotypically active [17],phenotypically active [18],phenotypically active [19],phenotypically active [20]
Cc1ccc(/C(=C/CN2CCCC2)c2cccc(/C=C/C(=O)O)n2)cc1 [acrivastine],1,9,3,9,1,3,1 (active),1 (active),1 (active),1 (active),1 (active),1 (active),1 (active),1 (active),1 (active),1 (active),1 (active),1 (active),1 (active),1 (active)
CC1(C)CC(=O)C2=C(C1)NC(=S)NC2c1cccc(O)c1 (stereo not given) [Dimethylenastron],1,3,1,3,1,1,1 (active),1 (active),1 (active),1 (active),1 (active),1 (active),1 (active),1 (active),1 (active),1 (active),1 (active),1 (active),1 (active),1 (active)
CCCCCCCCCCNCCSSCc1ccc(Cl)cc1,9,9,3,9,3,9,1 (active),1 (active),1 (active),1 (active),1 (active),1 (active),1 (active),1 (active),1 (active),1 (active),1 (active),1 (active),1 (active),0 (inactive)
CC(C)(C)c1nc(-c2cccc(NS(=O)(=O)c3c(F)cccc3F)c2F)c(-c2ccnc(N)n2)s1 [dabrafenib],≤ 0.3,1,≤ 0.3,≤ 0.3,≤ 0.3,≤ 0.3,1 (active),1 (active),1 (active),1 (active),1 (active),1 (active),1 (active),1 (active),1 (active),1 (active),1 (active),0 (inactive),0 (inactive),1 (active)
CN(C)CCCN1c2ccccc2Sc2ccc(Cl)cc21 [chlorpromazine],3,9,3,9,3,9,1 (active),1 (active),1 (active),1 (active),1 (active),0 (inactive),1 (active),1 (active),1 (active),1 (active),1 (active),0 (inactive),1 (active),1 (active)
S=C(S)N1CCCC1 [Pyrrolidinedithiocarbamate ammonium],3,3,3,9,3,9,1 (active),1 (active),1 (active),1 (active),1 (active),1 (active),1 (active),1 (active),1 (active),1 (active),0 (inactive),1 (active),0 (inactive),0 (inactive)
Cc1ccc(Nc2nccc(N(C)c3ccc4c(C)n(C)nc4c3)n2)cc1S(N)(=O)=O [pazopanib],1,3,3,1,3,3,1 (active),1 (active),1 (active),1 (active),1 (active),0 (inactive),1 (active),1 (active),1 (active),0 (inactive),1 (active),0 (inactive),0 (inactive),1 (active)
COc1cc2nc(N3CCN(C(=O)C4COc5ccccc5O4)CC3)nc(N)c2cc1OC (stereo not given) [doxazosin],9,9,9,9,3,9,1 (active),1 (active),1 (active),1 (active),1 (active),1 (active),0 (inactive),1 (active),1 (active),1 (active),1 (active),1 (active),1 (active),0 (inactive)
CC[C@H](CO)Nc1nc(NCc2ccccc2)c2ncn(C(C)C)c2n1 [Roscovitine],≤ 0.3,9,≤ 0.3,9,≤ 0.3,9,1 (active),1 (active),1 (active),1 (active),1 (active),1 (active),1 (active),1 (active),1 (active),1 (active),1 (active),0 (inactive),1 (active),1 (active)
CNc1nc(-c2ccc3c(N)n[nH]c3c2)cc(N2C[C@@H](C(=O)NC3CCCCC3)CC[C@H]2C)n1,1,3,1,3,3,3,1 (active),1 (active),1 (active),1 (active),1 (active),0 (inactive),1 (active),1 (active),1 (active),1 (active),1 (active),1 (active),1 (active),1 (active)
O=C(O)[C@]1(Cc2cccc(Nc3nccs3)n2)CC[C@@H](Oc2cccc(Cl)c2F)CC1,≤ 0.3,1,≤ 0.3,1,1,≤ 0.3,1 (active),1 (active),1 (active),1 (active),1 (active),1 (active),1 (active),1 (active),1 (active),1 (active),1 (active),0 (inactive),1 (active),1 (active)
O=C1c2ccccc2-c2nc3nonc3nc21,3,1,3,3,3,3,1 (active),1 (active),1 (active),1 (active),1 (active),1 (active),1 (active),1 (active),1 (active),1 (active),1 (active),0 (inactive),0 (inactive),1 (active)
CC(C)(C)c1cc(NC(=O)Nc2ccc(-c3cn4c(n3)sc3cc(OCCN5CCOCC5)ccc34)cc2)no1 [quizartinib],3,3,1,3,3,3,1 (active),1 (active),1 (active),1 (active),1 (active),1 (active),0 (inactive),1 (active),0 (inactive),1 (active),1 (active),1 (active),1 (active),1 (active)
CN1CCN([C@H]2CC[C@H](n3cc(-c4ccc(Oc5ccccc5)cc4)c4c(N)ncnc43)CC2)CC1,≤ 0.3,1,≤ 0.3,≤ 0.3,≤ 0.3,≤ 0.3,1 (active),1 (active),1 (active),1 (active),1 (active),1 (active),1 (active),1 (active),1 (active),1 (active),0 (inactive),1 (active),1 (active),1 (active)
Cc1cc2c(F)c(Oc3ncnn4cc(OC[C@@H](C)O)c(C)c34)ccc2[nH]1 [brivanib],9,9,9,9,9,9,1 (active),1 (active),1 (active),1 (active),1 (active),1 (active),1 (active),1 (active),1 (active),1 (active),1 (active),0 (inactive),1 (active),1 (active)
N#CC[C@@H](C1CCCC1)n1cc(-c2ncnc3[nH]ccc23)cn1 [ruxolitinib-(S)],3,9,9,9,9,9,1 (active),1 (active),1 (active),1 (active),1 (active),0 (inactive),1 (active),1 (active),1 (active),1 (active),1 (active),0 (inactive),0 (inactive),1 (active)
